From PubChem BioAssay
HDAC3 inhib – HDAC3 deacetylase inhibitors, primary screen, biochemical, fluorescence, cell-free homogeneous; Histone deacetylase 3 (Homo sapiens), O15379; recombinant HDAC3, fluorogenic peptide/trypsin coupled; inhibition, % at 8.3 µM; hit rate 0.15% among 320,000; AID 2718, 2010; in the data active = inhibition above about 26%, passing the limit was not always enough
Keap1 Nrf2 FP – Keap1-Nrf2 protein-protein interaction inhibitors, primary screen, biochemical, fluorescence polarization, single point; Kelch-like ECH-associated protein 1 (Homo sapiens), Q14145; Keap1 Kelch-Nrf2 peptide fluorescence polarization, 1536-well; inhibition, % at 9.4 µM; hit rate 0.15% among 340,000; AID 504523, 2011; in the data active = inhibition above about 12%;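 also: human Keap1 Kelch domain with fluorescein labeled Nrf2 9mer peptide probe; 0% = neutral control wells and 100% = peptide positive control; higher means more block of Keap1 binding to Nrf2 peptide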
LANA DNA inh – inhibitors of KSHV C-LANA binding to DNA, primary screen, biochemical, fluorescence polarization, FAM-LBS DNA, MBP-C-LANA, single point | Kaposi's sarcoma herpesvirus LANA C-terminal domain (residues 932-1162) DNA binding | inhibition, % at 9 µM | hit rate 0.078% among 340,000 | AID 504423, 2011;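 active = highest replicate inhibition at or above 60% at 9 µM, even if other replicates fall short; inactive = all replicates below 60% inhibition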;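 also: 0% = neutral control wells and 100% = 4 µM acridine orange control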
CASP6 VEID inh – human caspase-6 inhibitors, primary screen, biochemical, VEID-R110 fluorescence, single point, set 2. purified caspase-6, Z-VEID-R110 cleavage fluorescence. inhibition, % at 12.5 µM. hit rate 0.53% among 350,000. AID 686996, 2013;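 active = mean inhibition across replicates at least about 35%, with every replicate also reaching that limit, limit read from the data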;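 also: 0% = median of neutral control wells and 100% = no fluorescence left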
Target sequence (P55212 24-179 limits assumed): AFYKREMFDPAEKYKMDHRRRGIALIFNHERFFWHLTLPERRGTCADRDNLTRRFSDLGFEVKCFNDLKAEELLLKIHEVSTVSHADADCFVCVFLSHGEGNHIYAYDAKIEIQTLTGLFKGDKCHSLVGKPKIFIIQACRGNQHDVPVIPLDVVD
Target sequence (P55212 194-293 limits assumed): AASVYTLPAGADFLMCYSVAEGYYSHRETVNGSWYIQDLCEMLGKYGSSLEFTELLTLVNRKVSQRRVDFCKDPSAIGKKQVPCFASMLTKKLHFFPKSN
Glyco luc inh – increase of ERlucT glycosylation luciferase signal, primary screen, N-linked glycosylation inhibitor project, D54 ERlucT cells, luminescence, set 2; D54 ERlucT glycosylation luciferase reporter, 24 h; percent of 100 nM tunicamycin response; reporter increase, % at 12.5 µM; hit rate 0.23% among 360,000;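 active = mean luciferase reporter signal, scaled so untreated is 0 and the glycosylation-blocking control 100, at or above a set limit in every replicate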;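 also: luciferase carries N-glycosylation sites so blocking glycosylation raises the light; 0% = median of neutral control wells and 100% = median of 100 nM tunicamycin wells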
NSD2 HMT inh – NSD2 histone methyltransferase inhibitors, primary screen, biochemical, AlphaScreen, single concentration, set 2. AID 743445, 2014. hit rate 0.54% among 310,000. NSD2 peptide methylation, 120 min. inhibition, % at 12.5 µM. Histone-lysine N-methyltransferase NSD2 (Homo sapiens), O96028; in the data active = inhibition above about 50%
AlphaScreen art – AlphaScreen signal interference with preloaded methylated product, dose response, artefact control for NSD2 inhibitor project, biochemical, cherry-picked samples. shares compounds with NSD2 HMT inh. AlphaScreen artifact counterscreen, preloaded methylated H4 peptide. AC35, µM (top dose mostly 10 µM), for inactives: at the top dose activity change, negative = signal loss. hit rate 9.4% among 1,500; call rule not given here
* hit, by the source's call; ? = inconclusive; nt = no result shown. In the library only some 1.1% were active in any assay of this set; here they are far more common.

SMILES	HDAC3 inhib	Keap1 Nrf2 FP	LANA DNA inh	CASP6 VEID inh	Glyco luc inh	NSD2 HMT inh	AlphaScreen art
C[C@@H]1CN([C@@H](C)CO)C(=O)c2cc(NS(=O)(=O)c3cccs3)ccc2O[C@H]1CN(C)Cc1ccncc1	nt	nt	nt	1	nt	nt	nt
C=CCn1c(SCC(=O)c2ccc(O)c(O)c2)nnc1-c1cccnc1	4	-4	7	61*	2	72*	-7%
CCNC(=O)Nc1ccc2c(c1)c(=O)n(C)n2CC=C(C)C	nt	nt	nt	1	2	2	nt
CC(=O)/C(N=Nc1c(C)n(C)n(-c2ccccc2)c1=O)=C(\C)O	5	-4	-3	11	1	-7	nt
C[C@H](CO)N1C[C@H](C)[C@@H](CN(C)S(=O)(=O)c2ccc(Cl)cc2)Oc2c(NS(=O)(=O)c3ccc(Cl)cc3)cccc2C1=O	nt	nt	nt	-2	nt	nt	nt
COc1ccccc1C(=O)NNC(=O)Cc1ccccc1	10	2	1	0	-1	55*	2%
C[C@H]1CN([C@@H](C)CO)C(=O)c2cc(NC(=O)NC3CCCCC3)ccc2O[C@H]1CN(C)Cc1ccc(C(=O)O)cc1	nt	nt	nt	0	nt	nt	nt
C[C@H](CO)N1C[C@H](C)[C@@H](CN(C)C(=O)CN2CCOCC2)Oc2ncc(C#C[C@@H](C)O)cc2C1=O	nt	nt	nt	0	nt	nt	nt
CCC(=O)Nc1ccc2c(c1)C(=O)N(C)C[C@@H](OC)[C@@H](C)CN(C(=O)c1ccccc1F)[C@@H](C)CO2	nt	nt	nt	0	nt	nt	nt
C[C@H](CO)N1C[C@H](C)[C@@H](CN(C)CC2CCCCC2)Oc2ccc(NC(=O)Nc3ccccc3)cc2CC1=O	nt	nt	nt	1	nt	nt	nt
CCC(=O)N(C)C[C@H]1Oc2cc(-c3cccc(OC)c3)ccc2S(=O)(=O)N([C@H](C)CO)C[C@H]1C	nt	nt	nt	-2	nt	nt	nt
Nc1c2c(=O)[nH]c(O)cc2nn1-c1ccccc1	nt	-11	1	40*	1	100*	-3%
CC(C)CC#Cc1cnc2c(c1)C(=O)N([C@H](C)CO)C[C@@H](C)[C@H](CN(C)Cc1ccccc1)O2	nt	nt	nt	3	nt	nt	nt
COC(=O)c1nn(C)c(=O)[nH]c1=O	nt	0	-1	4	-1	51*	1%
O=C(/C=C/c1ccco1)NC(=S)Nc1ccc(C(=O)O)cc1	6	-1	62*	44*	0	66*	-5%
CC(C)(C)c1cc[n+](C2=C([O-])c3ccccc3C(=O)/C2=N\S(=O)(=O)c2cccs2)cc1	4	nt	nt	33	-20	62*	-6%
CN(C(=S)NC(=O)C1(C)CC1(Cl)Cl)c1ccccc1 (stereo unspecified)	-2	2	0	nt	1	59*	-1%
CCc1ccccc1NC(=O)c1cccc(NC(=O)/C=C/c2ccco2)c1	7	-4	1	nt	4	0	nt
COc1cccc(S(=O)(=O)N(C)C[C@@H]2Oc3ncc(-c4ccc(F)cc4)cc3C(=O)N([C@H](C)CO)C[C@@H]2C)c1	nt	nt	nt	5	nt	nt	nt
Cc1ccc(S(=O)(=O)Nc2cccc3c2O[C@@H](CN(C)C)[C@H](C)CN([C@H](C)CO)C3=O)cc1	nt	nt	nt	-2	nt	nt	nt
CCN(CC)CCCNc1nc(CN2CCOCC2)nc2sc3c(c12)CCC3	-4	-8	0	-11	0	54*	3%
Cc1noc(C)c1NC(=O)Nc1cccc2c1O[C@H](CN(C)S(=O)(=O)c1ccc(F)cc1)[C@H](C)CN([C@H](C)CO)C2=O	nt	nt	nt	-2	nt	nt	nt
C[C@H](O)C#Cc1cnc2c(c1)C(=O)N([C@H](C)CO)C[C@@H](C)[C@@H](CN(C)C(=O)c1ccccc1)O2	nt	nt	nt	3	nt	nt	nt
O=C(CSc1nc2ccccc2c(=O)[nH]1)Nc1ccccc1N1CCOCC1	-8	-2	-1	0	-2	-4	nt
CC(CS(=O)(=O)c1ccc2c(c1)NC(=O)CS2)C(=O)NCc1ccccc1Cl (stereo unspecified)	7	-1	10	nt	-3	55*	-4%
SMILES	HDAC3 inhib	Keap1 Nrf2 FP	LANA DNA inh	CASP6 VEID inh	Glyco luc inh	NSD2 HMT inh	AlphaScreen art
Oc1ccc(/C=N/N2CCOCC2)c(O)c1O	-7	-5	3	7	0	87*	-2%
CCOC(=O)CC(NS(=O)(=O)c1ccc2[nH]cc(C(=O)O)c(=O)c2c1)c1ccc(OCC)c(OC)c1 (stereo unspecified)	2	5	12	54*	1	68*	-1%
Cc1cc(Br)ccc1OCCCCNCCO	-10	3	0	nt	1	6	nt
CSc1ccccc1NC(=O)CN(C)C(=O)COc1ncnc2ccccc12	-15	-3	-2	0	-1	56*	1%
Cc1ccc(S(=O)(=O)Nc2cccc3c2O[C@@H](CN(C)Cc2ccc(-c4ccccc4)cc2)[C@@H](C)CN([C@H](C)CO)C3=O)cc1	nt	nt	nt	-3	nt	nt	nt
COc1ccccc1NC(=O)c1ccc(-n2cccn2)nc1	-6	-1	-1	nt	1	118*	2%
O=C1c2cccc(Sc3ccccc3)c2C(=O)c2c(Sc3ccccc3)cccc21	?	4	-1	10	-2	76*	-17%
COC(=O)c1c(NC(=O)C(C)C)sc(C(=O)N2CCOCC2)c1C	1	2	-1	-2	2	105*	-6%
O=C(NC1CCCCC1)N[C@@H]1C=C[C@H](CC(=O)N2CCOCC2)O[C@@H]1CO	nt	nt	nt	1	nt	nt	nt
Cc1cc(C)n(CC(O)COc2c(C)cccc2C)n1 (stereo unspecified)	5	1	1	-1	1	55*	4%
CCCc1cc(=O)n(-c2nc3ccccc3s2)[nH]1	6	1	-2	19	-1	79*	1%
Cc1ccc2nc(-c3ccc(O)c(O)c3)cn2c1	-14	0	0	38*	-17	55*	-11%
CCCCn1c(NC(=O)c2ccco2)c(S(=O)(=O)c2ccc(C)cc2)c2nc3ccccc3nc21	nt	1	7	15	-1	nt	nt
CCN(CC)CCNC(=O)CN1C(=O)COc2ccc(S(=O)(=O)N3CCOCC3)cc21	nt	-6	1	-4	1	81*	0%
NC1=NC(=Nc2ccc(Br)cc2)c2ccccc21	7	-7	0	0	2	53*	-9%
CCN(CC)CCCN(Cc1cc2cc(OC)ccc2[nH]c1=O)C(=O)Nc1ccc(F)cc1	3	-2	-3	nt	-2	86*	-8%
Cc1ccc(S(=O)(=O)N(C)C[C@@H]2Oc3ccc(NC(=O)CCCN(C)C)cc3C(=O)N([C@@H](C)CO)C[C@H]2C)cc1	nt	nt	nt	2	nt	nt	nt
C[C@H](O)C#Cc1cnc2c(c1)C(=O)N([C@H](C)CO)C[C@@H](C)[C@@H](CN(C)C(=O)c1ccccc1F)O2	nt	nt	nt	-2	nt	nt	nt
Cc1cc(F)c(F)c(C(=O)N2C(C)CCCC2C)c1Cl (stereo unspecified)	nt	-1	0	-3	-1	58*	2%
